Measurements published in PubChem BioAssay AID430 (Sanford-Burnham Center for Chemical Genomics, 2006).
The whole screen tested about 63,000 compounds, of which about 1,100 (1.7%) were called active. Rule as the data show it: active = cytotoxicity above about 50%; inactive = the rest. This excerpt belongs to a sample that is enriched for actives. Potency and affinity values are given separately.

assay: HPDE-C7 pancreatic duct cell viability loss – fluorescence, HTS (AID 430); conditions: HPDE-C7 pancreatic duct cells viability, at 10 µM, hits give high values;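 also: cells exposed to compound for 48 hours before viability readout; 0% = vehicle and 100% = reference cytotoxic drug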

Structure (SMILES)	cytotoxicity
CCc1ccc(NC(=O)CSC2=C(C#N)C(c3ccco3)C3=C(CCCC3=O)N2)cc1 (stereo not drawn)	-0.7% (inactive)
Cc1ccccc1-c1cc(-c2ccccc2O)n[nH]1	25.4% (inactive)
FC(F)(F)c1cccnc1N1CCN(c2ncnc3nc[nH]c23)CC1	-5.7% (inactive)
CCc1cc(=O)oc2cc(C)cc(O)c12	0% (inactive)
COc1cccc(C2=CC(c3cccc(OC)c3OC)n3nnnc3N2)c1 (stereo not drawn)	71.4% (active)
CCn1cc(SCC(=O)NCc2ccc3c(c2)OCO3)c2ccccc21	4.6% (inactive)
CCOC(=O)c1c(C)oc2c1c(C=NCc1ccccn1)c(O)c1ccccc12	91% (active)
CC1CC(C)CN(S(=O)(=O)c2ccc(C(=O)Nc3nnc(-c4cccs4)o3)cc2)C1 (stereo not drawn)	69.8% (active)
CCOc1ccc(-c2n[nH]c(C)c2Oc2ccc(OC)cc2)c(O)c1	5.9% (inactive)
c1ccc(Cn2nnnc2CN2CCN(Cc3ccc4c(c3)OCO4)CC2)cc1	-5.8% (inactive)
Cc1cc2n(n1)C(c1ccccc1Cl)Nc1ccccc1-2 (stereo not drawn)	9.5% (inactive)
COc1ccccc1-c1nnc2n1N=C(c1ccc(O)c(O)c1)CS2	60.1% (active)
CCOC(=O)C1CCN(C(=O)c2cc(S(=O)(=O)N3CCOCC3)c(Cl)cc2Cl)CC1	3.3% (inactive)
CCCC(=O)NCCCc1nc2ccccc2n1CC	-20.4% (inactive)
CCOC(=O)c1sc(NC(=O)CSc2nc3c(cc2C#N)CCCCCC3)c(C#N)c1C	79.6% (active)
NC(=O)CSc1nnc(Cn2c(=O)sc3ccccc32)n1-c1ccccc1	3.5% (inactive)
COc1ccc(C(C#N)N2CCCCC2)cc1OC (stereo not drawn)	-1.7% (inactive)
COc1ccc(-c2cc(C(=O)Nc3cc(C)n(Cc4ccc(Cl)cc4)n3)no2)cc1OC	6.9% (inactive)
CCOC(=O)C1CCN(C(=O)CSc2n[nH]c(=O)[nH]c2=O)CC1	9.8% (inactive)
CCC(=O)Nc1cc(C(=O)NCC2CCCN2CC)c(OC)cc1N(C)C (stereo not drawn)	-2.6% (inactive)
CCOc1ccc(-c2[nH]ncc2Oc2cccc(OC)c2)c(O)c1	55.5% (active)
COc1cccc(CNC(=O)C2CCN(S(=O)(=O)N3CCCC3)CC2)c1	-7.2% (inactive)
O=C(Nc1ccccc1N1CCN(c2ccc(F)cc2)CC1)C1CCCCC1	-6.3% (inactive)
CCC(=O)N=c1sc2c(OC)ccc(OC)c2n1C	1.2% (inactive)
CCNc1ccc(C(=O)OCC)cc1NC(=O)c1cccc(N(C)C)c1	54.6% (active)

Structure (SMILES)	cytotoxicity
CC1(C)C(c2cccs2)=NC(c2ccccc2)N1O (stereo not drawn)	-25.9% (inactive)
CCOC(=O)c1[nH]c(C)c(C(=O)NCc2ccc(C)cc2)c1C	-17.6% (inactive)
CCCN1CC23C=CC(O2)C(C(=O)O)C3C1=O (stereo not drawn)	-2.8% (inactive)
Cc1cc(O)ccc1Nc1nc(-c2sc(N)nc2C)cs1	1.6% (inactive)
CC(=O)N1c2c(cc(Br)cc2S(=O)(=O)NCC2COc3ccccc3O2)CC1C (stereo not drawn)	13.1% (inactive)
CCCCSc1nc2c(cnn2-c2ccc(F)cc2)c(=O)[nH]1	-30.5% (inactive)
Cc1c(C(=O)N2CCCC2)oc2c1-c1[nH]ncc1CC2	1% (inactive)
CCOC(=O)CC(=O)CSC1=C(C#N)C(c2ccccc2OC)CC(=O)N1 (stereo not drawn)	43.6% (inactive)
CN1CC2(C(=O)c3ccccc3)CN(C)CC(C(=O)c3ccccc3)(C1)C2	-20.9% (inactive)
CCOCCCn1c(=S)[nH]c2cc(C(=O)NCCN(CC)CC)ccc2c1=O	1.7% (inactive)
CCN1CCc2c(C#N)c(N3CCCCC3)nc(NCc3ccccc3)c2C1	30.7% (inactive)
COc1cc2c(=O)n(Cc3ccccc3)c(=O)n(CC(=O)NCc3ccco3)c2cc1OC	3.1% (inactive)
CC(=O)Nc1cccc(-c2nc3ccc(NC(C)=O)cc3[nH]2)c1	9.5% (inactive)
O=C(c1cc(F)c(F)cc1Cl)N1CCCCC1	-3% (inactive)
N#C/C(=C\c1ccco1)Sc1nc2ccccc2s1	54.9% (active)
CCOCCCNC(=O)C(c1ccc(OC)cc1)N(Cc1ccc2c(c1)OCO2)C(=O)CNC(C)=O (stereo not drawn)	-6.5% (inactive)
COc1ccccc1NC(=O)c1ccc(-c2ccccc2F)o1	-0.2% (inactive)
CCc1[nH]nc2c1C(c1cccc(OC(=O)N3CCOCC3)c1)C(C#N)=C(N)O2 (stereo not drawn)	-34.3% (inactive)
Cc1cccc(NC(=O)NCCN2C(=O)C3C4C=CC(C4)C3C2=O)c1 (stereo not drawn)	0.7% (inactive)
Cc1cc(C(=O)NCCCN2CCN(C3CCCCC3)CC2)n(-c2ccccc2)n1	1.4% (inactive)
CCCc1nc(SCC(=O)N2CCCc3ccccc32)c2c(=O)n(C)c(=O)n(C)c2n1	77% (active)
Cc1cc(=O)n2[nH]c(C)c(-c3ccccc3)c2n1	-5% (inactive)
Cc1cc(N2C(=O)C3C4C=CC(C4)C3C2=O)no1 (stereo not drawn)	-1% (inactive)
CCCCCN=Cc1c(C)[nH]n(-c2nc3ccccc3s2)c1=O	1.2% (inactive)
CN1CCN(C2=Nc3ccccc3Oc3ccc(Cl)cc32)CC1	10.6% (inactive)

Structure (SMILES)	cytotoxicity
Cn1cc(Cl)c(C(=O)N2CCN(c3ncccn3)CC2)n1	3.1% (inactive)
COc1ccc(NC(=O)C2CC(c3ccc(OC)c(OC)c3)=NO2)cc1OC (stereo not drawn)	-6.6% (inactive)
Cc1c(NC(=O)c2cc(-c3ccccc3)on2)c(=O)n(-c2ccccc2)n1C	-4.6% (inactive)
COC(=O)c1c(F)c(F)c(NCCO)c(F)c1F	-3.7% (inactive)
C=CCN1C(=O)c2ccccc2Sc2ccc(C(=O)N3CCN(C)CC3)cc21	-17.1% (inactive)
CC1(C)N=C(C(=O)c2ccccc2)N(O)C1(C)O (stereo not drawn)	-11.9% (inactive)
COC(=O)c1ccc(C)c(NS(=O)(=O)c2ccc3c(c2)OCCO3)c1	62.8% (active)
CC(C)C1Cc2c(sc3c2c(=O)n(Cc2ccccc2)c2nncn32)CO1 (stereo not drawn)	7.1% (inactive)
Cn1c(=O)[nH]c(=O)c2c1ncn2CCN1CCCCC1	-5.6% (inactive)
CC(=O)Nc1c2c3c(cccc3n(C)c1=O)C(=O)c1ccccc1-2	-6.7% (inactive)
Nc1c(C(=O)NCC2CCCO2)c2nc3ccccc3nc2n1-c1ccccc1 (stereo not drawn)	11.1% (inactive)
CCc1nnc(NC(=O)c2ccc(S(=O)(=O)N(CCOC)CCOC)cc2)o1	-20.2% (inactive)
COC(=O)c1ccc(/C(O)=C(\C#N)c2nc3ccccc3s2)cc1	58.4% (active)
CCCOCCOC(=O)c1[nH]c2c(c1C)C(=O)CC(c1cc(OC)ccc1OC)C2 (stereo not drawn)	60.7% (active)
CCN(CC)S(=O)(=O)c1ccc(NC(=O)COc2c(OC)cccc2OC)cc1	-2.7% (inactive)
CC(OC(=O)c1cccc(NS(C)(=O)=O)c1)C(=O)Nc1ccc(N2CCOCC2)cc1 (stereo not drawn)	-30.2% (inactive)
Cc1ccc(Cl)cc1N1CCN(Cc2nnnn2C2CCCCC2)CC1	-16% (inactive)
Fc1cccc2sc(Nc3nnc(-c4ccco4)o3)nc12	53.7% (active)
Cc1nc2cc(C(F)(F)F)ccc2n1C1CCN(CC(=O)N2CCOCC2)CC1	1.2% (inactive)
COc1ccc(OC)c(C2CC(=O)c3c([nH]c(C(=O)OC(C)C)c3C)C2)c1 (stereo not drawn)	65.9% (active)
c1ccc2oc(SCc3nc4ccccc4s3)nc2c1	8.6% (inactive)
COc1ccc(-n2c(Cc3cccn3C)nnc2SCC(=O)Nc2nccs2)cc1	5.7% (inactive)
COc1ccc(Br)cc1C(=O)Nc1cccc(NC(=O)c2ccco2)c1	42.6% (inactive)
COc1ccc2c(c1)c(C(O)CN1CCC3(CC1)OCCO3)c(C)n2C (stereo not drawn)	9% (inactive)
CCCS(=O)(=O)N1CCC(C(=O)N2CCC(Cc3ccccc3)CC2)CC1	79.7% (active)

Structure (SMILES)	cytotoxicity
O=C(COC(=O)c1ccccc1NC(=O)c1ccco1)Nc1ccc2c(c1)OCO2	-13.5% (inactive)
CCOc1ccc(-c2cc(C(=O)N3CCN(C)CC3)c3ccccc3n2)cc1	-8.5% (inactive)
O=c1oc2ccccc2c2c1ncn2-c1ccccc1	-17.3% (inactive)
CCSC1=C(C#N)C2(CCCCC2)C(C#N)=C(N)N1	-4.6% (inactive)
Cn1nc(-c2ccc(Cl)cc2)c2cc(C(=O)NCCCN3CCCC3)sc21	69.7% (active)
COc1cccc(N2CCN(C(=O)CCn3c(=S)[nH]c4cc5c(cc4c3=O)OCO5)CC2)c1	-14.3% (inactive)
COC(=O)c1cc(OC)c(OC)cc1N=CC1=C(O)CC(C)(C)CC1=O	10.3% (inactive)
COCCN(C(=O)Cc1cccs1)c1nnc(-c2cccnc2)s1	-0.4% (inactive)
CCCc1[nH]nc2c1C(c1ccncc1)C(C#N)=C(N)O2 (stereo not drawn)	6.1% (inactive)
CCc1ccc(-c2nc(CN3CCC(C(=O)NCCN(CC)c4ccccc4)CC3)c(C)o2)cc1	47.3% (inactive)
CC(=NCc1ccccc1)C1=C(O)COC1=O	2.9% (inactive)
CCCCCCNC(=O)C(C#N)c1nc2ccccc2nc1N1CCOCC1 (stereo not drawn)	20.3% (inactive)
COc1ccc(S(=O)(=O)Cc2ccc(C(=O)N3CCN(c4cccc(C)c4C)CC3)o2)cc1	57% (active)
CCOc1ccccc1NC(=O)Cn1nnc(C(=O)Nc2ccccc2Cl)c1N	8.3% (inactive)
CCCCNC(=O)c1ccccc1C(=O)NCCCC	-5.7% (inactive)
CC(Sc1ccc2ccccc2n1)C(=O)O (stereo not drawn)	4.7% (inactive)
COc1cc(CO)cc(-c2cc(CO)cc(OC)c2OC)c1OC	4% (inactive)
O=C(NC1CCS(=O)(=O)C1)c1cn(-c2ccccc2)nc1-c1ccccc1 (stereo not drawn)	59.8% (active)
CN1CCN(CC(=O)N(Cc2c(C#N)c3ccccc3n2C)c2ccccc2)CC1	2.3% (inactive)
CCn1cnc2scc(-c3ccccc3)c2c1=O	-9.7% (inactive)
O=C(Nc1ccc2nc(-c3ccccc3)oc2c1)c1ccco1	68.7% (active)
CN(C)CCN(Cc1ccccc1)c1ccnc(N(C)C)c1C#N	-24.4% (inactive)
COC(=O)c1c(NC(=O)CN2CCCC(C)C2)c2c(C)cccc2n1C (stereo not drawn)	-3.9% (inactive)
